From PubChem BioAssay
Shown is part of a subset that was picked to be rich in hits.
HT1080-NT tox = qHTS for induction of synthetic lethality in tumor cells producing 2HG: qHTS for the HT-1080-NT fibrosarcoma cell line | HT-1080-NT fibrosarcoma viability, CellTiter-Glo ATP luminescence, 48 h | Potency, µM (titrated, usually from 46.1 µM), for the others: at the top dose activity, negative = less viability, hits mostly cytotoxic | 360,000 compounds, 1.6% hits | AID 686970, 2013;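 also: NT is the 2HG producing partner of a matched IDH1 knockdown line; potency is read from the fitted curve at half-maximal effect; 0% = DMSO-treated cells and -100% = media-only wells without cells; nearly all actives have a fitted effect of over 55% in size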
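Luminescent CellTiter-Glo readout after 48 hours of compound exposure at 37 degrees C defined viability of HT-1080-NT cells. Activity was normalized to DMSO wells and cell-free media wells; concentration-response curves were fitted and assigned curve classes.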
HT1080 IDH1KD tx = qHTS for induction of synthetic lethality in tumor cells producing 2HG: qHTS for the HT-1080-IDH1KD cell line; AID 686971, 2013; 360,000 compounds, 2% hits; HT-1080 IDH1 knockdown viability, ATP luminescence, 48 h; Potency, µM (doses to about 46.1 µM), without a hit: top-dose activity, negative = toxicity, hits mostly cytotoxic;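 also: potency is read from the fitted curve at half-maximal effect; 0% = DMSO wells and -100% = cell-free medium wells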
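% activity derives from luminescence (CellTiter-Glo), normalised to DMSO and no-cell wells. HT-1080-IDH1KD cells, 750/well, had 48 h compound exposure at 37 °C.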
TDP1 cell CPT = qHTS for Inhibitors of human tyrosyl-DNA phosphodiesterase 1 (TDP1): qHTS in cells in presence of CPT; chicken DT40 Tdp1-/-;hTDP1 cells + 20 nM CPT, ATP luminescence, 48 h; Potency, µM (series often up to 46.2 µM), for inactives: top-dose activity change, negative = growth inhibition, actives largely listed as inhibitors; 420,000 compounds, 12% hits; AID 686979, 2013; also: potency is read from the fitted curve at half-maximal effect; nearly all actives have a fitted effect of over 55% in size
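Chicken DT40 Tdp1-/- cells complemented with human TDP1, 400 cells/well, exposed to compounds plus 20 nM camptothecin for at least 48 h at 37 C; viability read as ATP content by CellTiter-Glo luminescence.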
IL-1B inflam inh = qHTS for Inhibitors of Inflammasome Signaling: IL-1-beta AlphaLISA Primary Screen; THP-1 LPS/ATP IL-1B secretion, AlphaLISA, 16 h; hits give low values; activity change, % at 57.5 µM; 360,000 compounds, 4.7% hits; AID 743279, 2014; in the data active = activity change below about -50%; inconclusive = mostly about -30% to -49%
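THP-1 cells pretreated 1 hr with compounds (up to 57.5 uM final), then stimulated with LPS (250 ng/mL final) plus ATP (1.25 mM final); secreted IL-1B measured by AlphaLISA after 16 hr, decreased signal indicating inhibition.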
ALOX12 inh = Primary qHTS assay for inhibitors of human arachidonate 12S-lipoxygenase (ALOX12): Round 2 | purified 12hLO, xylenol orange hydroperoxide absorbance | AID 1671190, 2021 | Potency, µM (titrated, usually from 108 µM), inactives show at the highest dose activity change, negative = inhibition, actives largely listed as inhibitors | 580,000 compounds, 1.1% hits | Polyunsaturated fatty acid lipoxygenase ALOX12 (Homo sapiens), P18054; also: potency is read from the fitted curve at half-maximal effect
Target sequence (P18054 whole entry, looked up): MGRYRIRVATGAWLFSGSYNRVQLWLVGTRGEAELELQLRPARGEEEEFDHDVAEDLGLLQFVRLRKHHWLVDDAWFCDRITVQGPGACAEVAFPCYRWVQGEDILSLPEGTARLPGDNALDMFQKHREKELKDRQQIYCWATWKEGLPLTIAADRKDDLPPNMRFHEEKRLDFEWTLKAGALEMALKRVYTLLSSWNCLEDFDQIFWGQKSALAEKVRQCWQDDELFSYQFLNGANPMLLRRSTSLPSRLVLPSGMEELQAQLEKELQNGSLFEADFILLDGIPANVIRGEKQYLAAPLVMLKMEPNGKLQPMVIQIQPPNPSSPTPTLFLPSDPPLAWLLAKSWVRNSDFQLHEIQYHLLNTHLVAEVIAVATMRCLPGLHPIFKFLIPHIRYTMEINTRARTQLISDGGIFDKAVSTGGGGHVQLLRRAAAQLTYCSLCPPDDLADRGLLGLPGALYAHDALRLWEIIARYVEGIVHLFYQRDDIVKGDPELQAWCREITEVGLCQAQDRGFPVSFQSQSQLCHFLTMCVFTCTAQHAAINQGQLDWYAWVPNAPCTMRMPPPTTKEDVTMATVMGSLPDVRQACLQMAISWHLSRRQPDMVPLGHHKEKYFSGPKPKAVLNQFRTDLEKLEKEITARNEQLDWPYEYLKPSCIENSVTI
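Purified human 12hLO (150 nM final) in 25 mM Hepes, 0.01% Triton X-100, pH 7.0 was preincubated 15 min at room temperature with compound. Then 40 uM arachidonic acid was added, 30 min. Hydroperoxide was read by Fe-XO absorbance ratio 573/405 nm.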
TDP1 cell noCPT = qHTS for Inhibitors of human tyrosyl-DNA phosphodiesterase 1 (TDP1): qHTS in cells in absence of CPT; DT40 Tdp1-/- hTDP1 cells, no CPT, ATP luminescence, 48 h; Potency, µM (highest dose often 46.2 µM), without a hit: at the highest dose activity change, negative = growth inhibition, actives largely listed as inhibitors; 420,000 compounds, 15% hits; also: potency is read from the fitted curve at half-maximal effect; nearly all actives have a fitted effect of over 55% in size
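A cellular qHTS used chicken DT40 cells lacking endogenous Tdp1 but carrying stably transfected human TDP1. Compounds were applied without camptothecin, and cell growth kinetics were judged by ATP-dependent luminescence after ≥48 hr.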
Starred values were filed as active, the others as inactive; ? = inconclusive; . = not tested or not shown; [ ] = dose if it differs, or a comment. Unless noted, calls follow the shape of the dose curve; as a rule, active = well fitted curve in the direction sought with a large enough effect; inconclusive = small, poorly fitted or top-dose-only effect, or another doubt; inactive = no such curve, though single readings can be large; an effect the other way counts as inactive or inconclusive. Unless noted, % is scaled to controls: 0 for no effect and ±100 for the full control effect.

SMILES | HT1080-NT tox | HT1080 IDH1KD tx | TDP1 cell CPT | IL-1B inflam inh | ALOX12 inh | TDP1 cell noCPT
COc1cccc(Nc2ncc3nc(C)c(=O)n(CCC#N)c3n2)c1 | . | . | 0.23µM* | . | 0% | 0.92µM*
CCOc1ccc(CCNC(=O)c2cc(=O)[nH]c3ccc(S(=O)(=O)N4CCCCC4C)cc23)cc1OCC (stereo unspecified) | . | . | ? | . | 4% | ?
COc1ccc(C2CC23N=C(c2ccccc2)OC3=O)cc1 (stereo unspecified) | -1% | -4% | 18µM* | ? | 0% | ?
Cc1cc2c(cc1C)CSC(c1cc(Cl)ccc1O)SC2 | . | . | . | . | 13µM* | .
CCc1ccccc1NC(=O)C1COc2ccccc2O1 (stereo unspecified) | ? | 14% | 2% | -2 | 0% | -2%
COc1ccccc1-c1nn(CCC(=O)Nc2ccc(F)cc2)c2nc(C)cc(C)c12 | . | . | . | . | -2% | .
C/C(N)=C(/C#N)C(=O)CSc1nc2ccccc2c(=O)n1CCCOC(C)C | 1% | 16% | ? | ? | -8% | 23µM*
COc1ccc(C2CC2C(=O)c2ccccn2)cc1 (stereo unspecified) | 2% | 1% | 11% | -14 | -11% | 3%
Cc1nn(Cc2ccccc2Cl)c(C)c1NC(=O)c1noc2c1CCCCC2 | -7% | 10µM* | ? | -4 | 2% | ?
CC(=O)Nc1ccc(C(=O)N2CCCCC2c2cc(C(=O)Nc3ccccc3Cl)no2)cc1 (stereo unspecified) | -14% | -4% | -18% | 0 | 11% | -1%
Fc1cccc(COc2ccc(-c3nnco3)cc2)c1F | . | . | . | . | 3% | .
O=C(CN1CCN(C(=O)c2ccco2)CC1)Nc1ccccc1-c1ccccc1 | -4% | -3% | 26µM* | 13 | -13% | ?
COc1ccc(C2Nc3cc(OC)ccc3-n3cccc32)cc1 (stereo unspecified) | -16% | -22% | 23µM* | ? | ? | 23µM*
Cc1cccc(CNC(=O)c2sc(=O)n(Cc3ccc(S(C)(=O)=O)cc3)c2C)c1 | -6% | ? | -28% | -13 | 11% | -30%
Cc1cccc(C(=O)N2CCCCCCNC(=O)[C@@H]3CCC[C@@H]32)c1 | . | . | . | . | 12% | .
O=C1CCN(C(=O)CCc2c[nH]c3ccccc23)CCCC(C(=O)NCc2ccccc2)CCN1 (stereo unspecified) | . | . | . | . | 12% | .
O=C1NC(=Nc2ccccc2)S/C1=C\c1cccn1-c1ccccc1 | ? | ? | 9.2µM* | -5 | ? | 21µM*
COc1ccc(CNC(=O)C2CCCN(c3ncnc4c3nc3n4CCCCC3)C2)cc1 (stereo unspecified) | 12% | 1% | 18µM* | 70 | . | ?
CN1C=CC(C(C(N)=O)c2ccccc2)c2ccccc21 (stereo unspecified) | -5% | -11% | 24% | 12 | 1% | ?
CCOC(=O)C1(CCOc2ccccc2)CCN(Cc2cccc(-n3cccn3)c2)CC1 | -14% | ? | 16µM* | 3 | -9% | 16µM*
Cc1ccc(S(=O)(=O)N2CCCC(C(=O)N(Cc3cccs3)C3CC3)C2)cc1 (stereo unspecified) | -1% | -11% | 13µM* | -9 | 0%[57.4 µM] | 13µM*
COc1cccc(-c2nc(SCC(=O)Nc3nc(-c4ccccc4)c(C)s3)[nH]c(=O)c2C#N)c1 | -2% | 5% | 3% | 13 | 14µM* | -10%
Cc1cc(=O)[nH]c(N/N=C/c2c(C)nn(-c3ccccc3)c2Cl)n1 | -1% | -5% | 23µM* | -14 | -3% | 23µM*
O=c1cc(-c2ccccc2O)oc2c(O)c(O)ccc12 | . | . | 24µM* | . | . | 30µM*
COC(=O)CC1COc2ccccc2N1C(=O)c1cccc(Cl)c1 (stereo unspecified) | -5% | -1% | -20% | 8 | -20% | ?
SMILES | HT1080-NT tox | HT1080 IDH1KD tx | TDP1 cell CPT | IL-1B inflam inh | ALOX12 inh | TDP1 cell noCPT
COC(=O)c1sc2nc(CSc3ccc(Br)cc3)[nH]c(=O)c2c1C | 1% | 0% | ? | 35 | ? | 21µM*
Cc1ccc(N2CCN(C(=O)c3ccc(Cn4cccn4)o3)CC2=O)cc1 | . | . | . | . | 38% | .
COc1ccc(N2C(c3ccsc3)=Cc3cc4c(cc3C2c2c[nH]c3ccccc23)OCO4)cc1 (stereo unspecified) | 21µM* | ? | ? | -6 | 93% | 23µM*
CC1(C(=O)NCc2cccc3ccccc23)CCN1Cc1cc2ccccc2o1 (stereo unspecified) | ? | ? | ? | -16 | 7% | ?
CC(=O)n1cc([C@H]2C=C(C(=O)Nc3ccccc3)O[C@@H](OCc3ccc(CO)cc3)C2)c2ccccc21 | -19% | -22% | 8.2µM* | 0 | . | 9.2µM*
O=C1CC(N(CCc2ccccc2)C(=S)Nc2cc(Cl)ccc2Cl)C(=O)N1c1c(Cl)cccc1Cl (stereo unspecified) | -22% | -13% | 16µM* | -6 | ? | 10µM*
Cc1ccccc1Cn1c(O)c(N=NC(=S)Nc2ccccc2F)c2ccccc21 | -13% | -13% | 5.8µM* | -9 | -7% | 6.5µM*
O=C(NCc1ccc(Cl)cc1)C1CCCN(C2CCN(C(=O)C3CC3)CC2)C1 (stereo unspecified) | . | . | . | . | 1% | .
CCCCCn1c(CN2CCN(c3ccc(OC)cc3)CC2)nc2c1c(=O)[nH]c(=O)n2C | . | . | ? | . | -34% | 23µM*
CC(C)N(C(=O)COc1ncnc2ccc(Br)cc12)C(C)C | . | . | . | . | -15% | .
O=C1NCCCc2[nH]c(-c3ccccc3-n3cccn3)nc21 | . | . | . | . | 53% | .
COc1ccc(-c2cnc(Nc3ccccc3)c3c2CCO3)cn1 | . | . | . | . | 12%[176 µM] | .
NC(=O)c1cccc(Nc2nc(C(N)COCc3ccccc3)cs2)n1 (stereo unspecified) | -18% | -29% | 18µM* | -26 | 9% | ?
